Source: PubChem (several laboratories)
PriA SSB inh: inhibitors of Klebsiella pneumoniae PriA binding to SSB C-terminal tail, primary screen, biochemical, AlphaScreen. AlphaScreen SSBct-PriA binding, biotinylated peptide. inhibition, % at 33 µM. actives 0.6% (n = 430,000); in the data active means inhibition mostly above about 37%, no sharp cut-off; inactive means mostly below about 20%;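 further: plate controls were negative control peptide for no effect and reference peptide for full effect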
PrP UTR inh: inhibition of PrP 5' UTR reporter expression; cell-based PrP 5' UTR mRNA reporter, plate reader; inhibition, % (no concentration beside the values); actives 0.35% (n = 340,000); AID 488862, 2010; in the data active means inhibition above about 52%; further: 0 = median of the neutral control wells
PfHsp40 rescue: rescue of yeast from PfHsp40 toxicity, primary screen, S. cerevisiae, ATP luminescence | growth rescue, % at 12.5 µM | S. cerevisiae expressing PfHsp40, growth rescue | actives 0.68% (n = 340,000) | AID 504582, 2011; in the data active means growth rescue above about 28%, passing the limit was not always enough;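 further: yeast W303a lacking pdr1 and pdr3 grown in galactose medium; growth measured after three days at 30 °C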
PrPC surface inh: inhibitors of human cell surface prion protein PrPC, primary screen, cell-based, TR-FRET; Major prion protein (Homo sapiens), P04156; TR-FRET read-out; inhibition, % at 13.8 µM; actives 0.43% (n = 370,000); AID 720596, 2013; in the data active means inhibition above about 24%; further: 0% = median of the test wells and 100% = reference compound wells
Vc quorum ag-1: inducers of Vibrio cholerae quorum light production without autoinducers, primary screen, BH1578 luxS cqsA deficient, single point. actives 0.16% (n = 350,000). V. cholerae BH1578 lux reporter, luminescence, 6 h. activation, % at 18.7 µM; in the data active means activation mostly above about 9.7%, no sharp cut-off
SARS 3CLpro inh: SARS-CoV 3CLpro protease inhibitors, primary screen, biochemical, quenched FRET; Replicase polyprotein 1ab (Severe acute respiratory syndrome coronavirus), P0C6X7; recombinant SARS-CoV 3CLpro, quenched FRET peptide cleavage; inhibition, % at 6 µM; actives 0.14% (n = 290,000); AID 1706, 2009; in the data active means inhibition above about 12%
Vc quorum ag-2: V. cholerae lux activation without autoinducers – BH1578 luxS cqsA deficient, cherry-pick, plate reader, dose response; activation, % at 50 µM; shares compounds with Vc quorum ag-1; V. cholerae BH1578 lux reporter, luminescence, 6 h; 620 tested, under 10 active; call rule not given here
HeLa 24h tox: HeLa cell cytotoxicity, dose response, cytotoxicity control, 24 h, dry powder; HeLa viability, CellTiter-Glo ATP luminescence; AID 624140, 2012; 25 tested, under 10 active; shares compounds with Vc quorum ag-1; activity change, negative = cytotoxicity, % at 35 µM;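 active means signal drop with fitted half-maximal concentration at or below twice the highest valid dose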
* marks the source's active call; other numbers are inactive results; i = inactive; nt = not tested or not shown; + = active, no number. In the library only some 1.6% were active in any assay of this set; here they are far more common.

SMILES | PriA SSB inh | PrP UTR inh | PfHsp40 rescue | PrPC surface inh | Vc quorum ag-1 | SARS 3CLpro inh | Vc quorum ag-2 | others
O=C(COC(=O)c1cc(Cl)ccc1Cl)NC1CCCC1 | -9 | -5 | 0 | 11 | 28* | 3 | 29
COc1cccc(NC(=O)CN2CCN(CC(=O)Nc3ccc(F)cc3)CC2)c1 | 2 | nt | 1 | -14 | i | 4 | nt
CCOC(=O)[C@]12Cc3cc(OC)ccc3[C@H]1N(C1CCCCC1)C(=O)c1cc(OC)ccc12 | nt | nt | nt | 22 | nt | nt | nt
COc1cc2c(cc1OC)C(c1ccc(C)cc1)NC(=O)C2 (stereo unspecified) | -12 | -83 | 5 | 2 | 100* | -4 | 1
Cc1ccc(C(=O)OCC(=O)NC2CCCC2)cc1 | 11 | -11 | 0 | 0 | nt | -4 | i | HeLa 24h tox=11
COc1ccc(-c2cc(=O)n(CC(=O)Nc3nccs3)cn2)cc1 | -14 | nt | nt | nt | nt | nt | nt
Cc1ccc2nc(NC(=S)NC(=O)c3ccco3)sc2c1 | -9 | -95 | 1 | 9 | i | -4 | nt
O=c1c2ccccc2nnn1CSc1nnc2ccccn12 | -5 | -70 | 1 | -4 | 40* | 3 | 6
Nc1nc(SCC(=O)NCCc2ccccc2)n[nH]1 | -2 | nt | nt | nt | nt | nt | nt
O=C(Cn1cnc2ccccc2c1=O)NCC1CCCN(c2nccs2)C1 (stereo unspecified) | 0 | nt | nt | nt | nt | nt | nt
O=C(Nc1ccccc1CC(c1c[nH]c2ccccc12)c1c[nH]c2ccccc12)c1ccc(Cl)cc1 | 16 | nt | nt | nt | nt | nt | nt
COc1ccc(S(=O)(=O)N2CCCC(C(=O)NCc3ccncc3)C2)cc1 (stereo unspecified) | -22 | -22 | 0 | 6 | 32* | 7 | 0
CCOC(=O)C1CCCN(Cc2cccc(Cl)c2)C1 (stereo unspecified) | 4 | nt | 1 | 0 | 12 | -2 | 0
CCOc1ccc(S(=O)(=O)Nc2ccc3c(c2)C(=O)N(C)c2cc(C)ccc2O3)cc1C | 36 | nt | nt | nt | nt | nt | nt
CCCCNC(=O)COC(=O)c1ccc(N(C)C)cc1 | -6 | -34 | -1 | 1 | 170* | 2 | 359
CCC(NC(=O)Nc1nccs1)(C(F)(F)F)C(F)(F)F | -2 | -2 | 0 | 1 | 17* | 3 | 1
Cc1ccc(/C=C2\SC(N3CCCC3)=NC2=O)cc1 | nt | nt | nt | -29 | nt | -6 | nt
Cc1cc(C(=O)OCC(=O)Nc2ccccc2F)c(C)o1 | -5 | -16 | -1 | 4 | 57* | 1 | 15
CC(=O)Nc1ccc(N2CCCC2)cc1 | 3 | -26 | -1 | -16 | 25 | -6 | 0
Cc1noc(C)c1C(=O)OCC(=O)c1c[nH]c2ccccc12 | -6 | -35 | -1 | 3 | 12 | 1 | 0
O=C(NCC1CCN(C(=O)Oc2ccccc2)CC1)c1cncc(Br)c1 | 6 | nt | nt | nt | nt | nt | nt
O=C(COC(=O)CNC(=O)c1ccco1)NCCN1C(=O)CSC1=O | -5 | -17 | -1 | 0 | 12 | 1 | 2
CCC1(CC)NC(=O)N(CC(=O)OCC(=O)NC(=O)c2ccccc2OC)C1=O | -9 | -15 | -1 | -5 | 14 | nt | 0
CCOc1ccc(N/C(SCc2cccc([N+](=O)[O-])c2)=C(/C#N)C(N)=O)cc1 | 9 | -22 | 3 | 7 | 0 | 0 | nt
CCN1CCCC1CNC(=O)c1cc(OC)c(OC)c(OC)c1 (stereo unspecified) | 9 | -13 | 0 | -2 | 3 | 0 | 1
SMILES | PriA SSB inh | PrP UTR inh | PfHsp40 rescue | PrPC surface inh | Vc quorum ag-1 | SARS 3CLpro inh | Vc quorum ag-2 | others
O=c1c2cccnc2[nH]c(=S)n1CCC1=CCCCC1 | 5 | -24 | -1 | -3 | -1 | -2 | nt
CC(=O)NC1C(Oc2ccc(Cl)cc2)OC(CO)C(O)C1O (stereo unspecified) | -9 | nt | nt | nt | nt | nt | nt
O=C(COc1cccc2ccc(N3CCC(Cc4ccccc4)CC3)nc12)NCc1ccco1 | -7 | nt | nt | nt | nt | nt | nt
O=C(COc1ccc(Cl)cc1Cl)N1CCSC(c2ccccc2)CC1 (stereo unspecified) | 5 | nt | nt | nt | nt | nt | nt
CCCn1nnnc1NCc1ccc(N(CC)CC)cc1 | 4 | -23 | -2 | 1 | nt | 1 | i | HeLa 24h tox=-3
Cn1ccnc1SCC1CCN(S(=O)(=O)c2ccc(C(F)(F)F)cc2)CC1 | 17 | nt | nt | nt | nt | nt | nt
CCN(CC)c1ccc(CNc2nnnn2C)cc1 | -8 | -62 | 0 | -5 | + | 3 | i
CCc1ccc(NC(=O)CSc2nc3ccsc3c(=O)n2CCC(=O)O)cc1 | 1 | -11 | -2 | -1 | i | 6 | nt
O=C(Nc1nccs1)C1CCNCC1 | -2 | nt | nt | nt | nt | nt | nt
COc1ccc(-c2noc(CCC(=O)N3CCN(c4cccc(C(F)(F)F)c4)CC3)n2)cc1 | -8 | -1 | 0 | -1 | 25* | 0 | 0
CCCCCn1nc(C(=O)N(CC(C)C)c2c(N)n(CCCC)c(=O)[nH]c2=O)c2ccccc2c1=O | 2 | 5 | 1 | 2 | 9 | nt | 0
O=C(COc1ccccc1)NC1CCCN(Cc2ccccc2)C1 (stereo unspecified) | nt | nt | nt | nt | nt | nt | nt | HeLa 24h tox=5
Cc1ccc(N2CCCC(C(=O)NCCn3nc(-c4ccc(F)cc4)ccc3=O)C2)nn1 (stereo unspecified) | -2 | nt | nt | nt | nt | nt | nt
O=[N+]([O-])c1nn(-c2ccc(Cl)cc2)n(O)c1=NCc1ccncc1 | 8 | nt | 2 | -31 | 8 | 9 | nt
CC(C)(C)N(Cc1ccccc1)C(=O)COC(=O)CNS(=O)(=O)c1ccc2ccccc2c1 | 1 | 2 | 1 | -2 | 0 | nt | nt
Cc1cc(C(=O)Nc2cccc3c2C(=O)NC3=O)n(C)n1 | 2 | nt | nt | nt | nt | nt | nt
CCOc1cc(/C=C2/N=C(c3ccc(F)cc3)OC2=O)cc(Cl)c1OS(C)(=O)=O | 5 | nt | nt | nt | nt | nt | nt
COc1ccc(Nc2nc(NCC3CCCO3)c3ccccc3n2)c(OC)c1 (stereo unspecified) | 3 | -10 | 0 | 1 | 0 | 4 | nt
O=C(O)c1cccc(Nc2ncnc3c2cnn3-c2ccccc2)c1 | -8 | -40 | 0 | 2 | 17* | -2 | 0
Cc1ccccc1-n1ccnc1SCC(=O)NCC1CCCO1 (stereo unspecified) | -11 | -11 | 20 | 2 | 15* | -1 | 0
